Source: PubChem BioAssay AID651719 (The Scripps Research Institute Molecular Screening Center, 2012)
Among all 360,000 compounds or so, about 1,600 (0.44%) were called active. This is one part of a sample in which actives are shown more often than they occur. Values without a mark were called inactive.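 Rule for the calls: active = inhibition above the screen-wide average plus 3 SD (cut at about 13% in these data); inactive = the rest.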

target: Galanin receptor type 3 (Homo sapiens) (UniProt O60755); assay: blockers of human galanin receptor 3 – cell-based, fluorescence readout, primary screen (AID 651719); conditions: HEK293 GalR3-CNG cAMP membrane potential fluorescence; at 3 µM; hits give high values; galR3 body fused to GalR1 C-terminus;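 note: forskolin and galanin both at EC90 stimulate the cells; cAMP rise reported by CNG channel membrane potential dye signal; 0% = forskolin plus galanin with DMSO and 100% = forskolin alone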
Sequence (O60755 1-299 limits assumed): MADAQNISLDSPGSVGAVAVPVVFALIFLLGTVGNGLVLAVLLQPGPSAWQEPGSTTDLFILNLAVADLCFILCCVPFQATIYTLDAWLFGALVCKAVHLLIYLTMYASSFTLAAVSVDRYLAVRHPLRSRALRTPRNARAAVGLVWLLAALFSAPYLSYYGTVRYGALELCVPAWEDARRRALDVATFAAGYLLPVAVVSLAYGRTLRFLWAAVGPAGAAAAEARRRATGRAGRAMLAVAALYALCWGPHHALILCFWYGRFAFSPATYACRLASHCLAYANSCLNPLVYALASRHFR

SMILES | inhibition
Cc1ccc(S(=O)(=O)NC(=O)c2cccc(C)c2)cc1 | -0.66%
Cc1[nH]c2ccccc2c1CC(=O)Nc1ccc(Nc2cccnc2)c(-c2cccc(Cl)c2)c1 | -2.4%
COc1ccc(NC(=O)c2ccco2)cc1NC(=O)c1ccc(C#N)cc1F | -2.95%
COC(=O)C1=C(C)N(Cc2cccc(C(F)(F)F)c2)C(=NCc2ccccc2)NC1c1ccccc1C(F)(F)F (stereo unspecified) | -3.46%
Cc1ccc(F)cc1NC(=O)CSCc1c(C)noc1C | -4.98%
Cc1ccc(C)c(CN2CCC(CNC(=O)C3CCCN(c4ncnc5c4nc4n5CCCCC4)C3)CC2)c1 (stereo unspecified) | -1.9%
Nc1ncnc2c1ncn2[C@@H]1O[C@H](C(=O)N[C@@H](CCc2ccccc2)C(=O)NCC(=O)N2CCOCC2)[C@@H](O)[C@H]1O | -4.93%
CCCN1Cc2cccc(C(=O)Nc3ccc(S(=O)(=O)N4CCCCCC4)cc3)c2C1=O | -8.35%
O=C(Nc1ccccc1C(=O)N1CCOCC1)c1ccc(CSc2ccccc2)cc1 | -0.11%
CCOc1ccc(C(C)=O)cc1COC(=O)CNC(=O)c1cccs1 | -0.09%
Cc1ccc(N)cc1CN1CCN(c2ncc(Cc3ccccc3)cn2)CC1 | 3.95%
COc1ccc(OC)c(NC(=O)CSc2nc(N)c(-c3ccccc3)c(=O)[nH]2)c1 | 29.8% (active)
CC(=O)N1c2ccc(S(=O)(=O)N3CCC(C(=O)N4CCN(c5ccccc5)CC4)CC3)cc2CC1C (stereo unspecified) | 0.42%
Cc1c(C=O)c2ccccc2n1CCOc1ccccc1 | 2.42%
COc1ccccc1-c1c(C#N)c(N)nc2c1CCC2 | -3.19%
COc1cc(C(=S)NC2CCCCC2)ccc1O | -5.5%
COC(=O)c1c(-c2ccc(OC)cc2)c2c(c3c4ccccc4n(S(=O)(=O)c4ccc(C)cc4)c13)C(=O)N(C)C2 | -6.49%
COc1cc(NC(=O)c2cc([N+](=O)[O-])ccc2Br)ccc1NC(=O)c1ccco1 | 22.4% (active)
Cc1nnc(SCC(=O)NNC(=O)c2ccc(Cl)cc2)n1CC1CCCO1 (stereo unspecified) | -3.6%
CSc1nc(N(C)NC(=O)c2cccc(C)c2)c2ccccc2n1 | 17.1% (active)
OC[C@@H]1CN(Cc2ccc(-c3ccccc3)cc2)C[C@H](n2cnc3c(NC4CCCC4)ncnc32)O1 | 27.1% (active)

SMILES | inhibition
COc1cc(NC(=O)CSc2ccc(-c3cccnc3)nn2)cc(OC)c1 | -2.54%
CCCn1nc(C(=O)Nc2ccc3nc(C)sc3c2)c2ccccc2c1=O | -5.64%
CC(C)(C)C(c1nc2ccccc2[nH]1)n1c(Cc2csc3ccccc23)nc2ccccc21 (stereo unspecified) | -6.57%
COc1ccc(Cl)cc1NC(=O)[C@@H]1CCCN1C(=O)c1cccs1 | -4.08%
COC(=O)C1=C(C)NC(=S)NC1c1ccc(OC)cc1 (stereo unspecified) | -6.49%
CN1C(=O)C2CC(O)C(SC3CC4C(=O)N(C)C(=O)C4CC3O)CC2C1=O (stereo unspecified) | -2.8%
O=C(NCC(=O)N(c1ccccc1)C(C(=O)NCC1CCCO1)c1ccccc1)c1cccs1 (stereo unspecified) | 0.38%
O=C(CSc1nnc(-c2ccco2)n1CC1CCCO1)c1ccccc1 (stereo unspecified) | -2.73%
CN1CCCCC(NC(=O)C(C)(C)C)C1=O (stereo unspecified) | -7.34%
COc1ccc(OC)c(NC(=O)CSc2nc(-c3ccccc3)cc(=O)[nH]2)c1 | -1.18%
Cc1c(C=O)c2ccccc2n1CC(=O)O | 12.7% (active)
COc1cccc(-c2cc(CNC(=O)[C@@H](Cc3ccccc3)NC(=O)[C@H]3O[C@@H](n4cnc(C(N)=O)n4)[C@H](O)[C@@H]3O)no2)c1 | -7.28%
CCCOc1ccc(Cn2c(O)cc(=O)[nH]c2=O)cc1 | 4.51%
CCCCNC(=O)c1ccccc1NC(=O)C1=C(C)OCCS1 | 103% (active)
OC[C@@H]1CN(Cc2cccs2)C[C@H](n2cnc3c(NC4CCCC4)ncnc32)O1 | -8.57%
Cc1ccc(F)cc1NC(=O)Cc1nn(C)c(=O)c2ccccc12 | 41.5% (active)
COC(=O)c1cc2c(c3c4ccccc4n(S(=O)(=O)c4cccc(C)c4)c13)C(=O)N(Cc1ccccc1)C2 | -7.5%
Nc1nc2c(ncn2[C@@H]2O[C@H](C(=O)N[C@H](Cc3ccccc3)C(=O)NCC3CCCCC3)[C@@H](O)[C@H]2O)c(=O)[nH]1 | -7.48%
O=C(O)Cn1cnc2c(NCc3ccccc3)ncnc21 | -5.71%
Cc1nc(N)sc1N=Nc1c(C)n(C)n(-c2ccccc2)c1=O | -1.11%
